High-throughput results: PubChem, several laboratories
Only some compounds are listed: those with a hit (about 3.6% of all), similar ones and a draw of the others.
HSP90 inh = inhibitors of HSP90 luciferase refolding in rabbit reticulocyte lysate; luciferase refolding luminescence, 3 h; inhibition, % at 5.6 µM; 290,000 compounds, 0.91% hits; AID 1789;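 active = inhibition above the screen-wide mean plus 3 SD, computed separately per campaign, cut at about 16% in these data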;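 note: 0% = DMSO wells and 100% = 60 µM geldanamycin wells; inhibitors lower the luminescence because luciferase stays unfolded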
Mdm2-MdmX inh = human Mdm2/MdmX binding inhibition; 330,000 compounds, 3% hits; inhibition, % at 8 µM; SaOS-2 split-luciferase Mdm2/MdmX complementation, luminescence; O15151+Q00987; AID 485346;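 active = inhibition of at least 50% at 8 µM in the primary screen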
CF NFkB inh = inhibitors of cystic fibrosis induced NF-kB; 360,000 compounds, 0.86% hits; inhibition, % at 5 µM; KKLEB NF-kB-GFP reporter, PAF-induced, GFP fluorescence overnight; AID 588850;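 active = at least 50% inhibition at 5 µM, scaled per plate between neutral and stimulator controls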;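 note: PAF is a Pseudomonas aeruginosa culture filtrate used as stimulus; plate controls were PAF-stimulated DMSO wells for no effect and unstimulated DMSO wells for full effect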
LGR2 antag = Drosophila LGR2 receptor signaling inhibition; HEK293 LGR2, CRE-luciferase, bursicon-stimulated, 4 h; inhibition, % at 9.99 µM; 380,000 compounds, 0.35% hits; AID 720647;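 active = drop in luminescence signal, shown as inhibition above about 50% in the replicate tests, limit read from the data, passing the limit was not always enough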;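 note: agonist challenge used bursicon conditioned medium at about half maximal strength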
Peg3 promoter = Peg3 promoter activity inhibition | HeLa PEG-Prom luciferase reporter, luminescence, overnight | inhibition, % at 20 µM | 360,000 compounds, 1.7% hits | AID 588405;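 active = inhibition of at least 50% at 20 µM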
KKLEB tox = reduces viability of KKLEB cystic fibrosis airway cells; KKLEB CF airway cells viability, ATPlite luminescence, overnight; stronger effect = lower value; cells stimulated with P. aeruginosa culture filtrate; activity change (cytotoxicity), % at 5 µM; 360,000 compounds, 0.36% hits; AID 602141;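 active = corrected activity change at or below -50% at 5 µM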
Mdm2 MdmX conf = human Mdm2/MdmX binding inhibition, confirmed | shares compounds with Mdm2-MdmX inh | AID 489028 | luminescent assay | 10,000 compounds, 55% hits | inhibition, % at 8 µM; in the data active = inhibition above about 40%
Full FLuc ctr = counter-screen for Mdm2/MdmX inhibitors: full-length luciferase; shares compounds with Mdm2-MdmX inh; SaOS-2 full-length luciferase counterscreen, luminescence; inhibition, % at 8 µM; 6,200 compounds, 77% hits;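 active = mean inhibition at 8 µM reaching about 37%, which flags the compound as non-specific, limit read from the data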;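 note: p53-null SaOS-2 cells with luciferase driven by a doxycycline-inducible promoter; compound on cells about two nights before reading with doxycycline added after day one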
Numbers without * were called inactive; x = not tested or not shown.

SMILES | HSP90 inh | Mdm2-MdmX inh | CF NFkB inh | LGR2 antag | Peg3 promoter | KKLEB tox | Mdm2 MdmX conf | Full FLuc ctr
Cc1ccc(C(NC(=O)N2CCOCC2)=C(Cl)Cl)cc1F | 2 | 51* | -6 | x | 49 | -1 | 12 | x
O=C(/C=C/c1cccs1)N1CCC2(CC1)Oc1ccc(Cl)cc1C(=O)C21CC(c2cccnc2)=NO1 (stereo not drawn) | x | 67* | -3 | 27 | 40 | -3 | 27 | x
CCCN(C)C[C@H]1Oc2ncc(C#CCC(C)C)cc2C(=O)N([C@H](C)CO)C[C@@H]1C | x | x | x | 6 | x | x | x | x
COc1cc(/C=N/Nc2nc(Nc3ccccc3)nc(N3CCOCC3)n2)ccc1OC(=O)c1ccco1 | -3 | 52* | 11 | -32 | -46 | -15 | 21 | x
CCCc1nc2oc3c(NCCN(C)C)ncnc3c2c2c1CCCC2 | 3 | 56* | 16 | x | 68* | -24 | 60* | 38*
CCOC(=O)C1(N(CC)CC)Sc2cc(C)ccc2NC1=O (stereo not drawn) | 6 | 68* | 24 | x | 36 | -30 | 69* | 52*
C(=N\Nc1nc(-c2ccccn2)nc2ccccc12)/c1ccccc1 | -1 | 80* | x | x | x | x | 89* | 26
COc1ccc(/C=C2\COc3ccccc3C2=O)c(OC)c1 | 0 | 59* | 7 | -50 | -43 | -5 | 34 | 76*
O=[N+]([O-])c1ccc(N2N=C(c3ccccc3)CC2c2ccccc2O)cc1 (stereo not drawn) | 4 | 90* | 41 | -8 | 53* | -37 | 36 | 104*
CCOc1ccccc1C1c2[nH]c3ccccc3c2C[C@H]2C(=O)N(C3CCN(Cc4ccccc4)CC3)CC(=O)N12 (stereo partly drawn) | -2 | 62* | 31 | 3 | 19 | -13 | 51* | 67*
CC(C)(C)OC(=O)NCCCCCNC(=O)c1[nH]cnc1C(=O)N[C@@H](CCCCNC(=O)OC(C)(C)C)C(=O)OC(C)(C)C | 8 | 13 | -6 | x | 11 | -1 | x | x
COC(=O)Cn1c(=O)c(C(=O)CCl)c(N)n(Cc2ccccc2)c1=O | 5 | 75* | 28 | -8 | 81* | 5 | 48* | 70*
O=C(Nc1ccccc1F)N[C@H]1CC[C@H](CCNS(=O)(=O)c2ccccc2)O[C@@H]1CO | x | x | x | -14 | x | x | x | x
O=C(C[C@H]1CC[C@H](NS(=O)(=O)c2ccccc2)[C@@H](CO)O1)NCc1ccc(Cl)c(Cl)c1 | x | x | x | 2 | x | x | x | x
Fc1ccc(CNc2ccn3nc(-c4ccccc4)cc3n2)cc1 | x | x | -67 | x | -355 | 12 | x | x
Cc1ccc2c(C)nc(Nc3nc(CSc4nnc(C)s4)cc(=O)[nH]3)nc2c1 | -1 | 26 | -10 | x | 39 | -1 | x | x
CN(C)C(=O)c1cccc(-c2ccc([C@@H]3[C@@H](C#N)N(C(=O)C4CCCC4)[C@H]3CO)cc2)c1 | x | x | x | -9 | x | x | x | x
Cc1ccc(NC(=O)c2cc(NC(=O)c3ccco3)ccc2N2CCOCC2)cc1 | -2 | 15 | 0 | x | 0 | -7 | x | x
CCCSc1nc2c(cnn2-c2ccc(C)cc2)c(=O)[nH]1 | -1 | 50* | 22 | 0 | 61* | -6 | 12 | x
CCOc1ccccc1OCCC(=O)N1CCN(S(=O)(=O)c2ccccc2[N+](=O)[O-])CC1 | x | 62* | 10 | -1 | 9 | -2 | 19 | x
CC1=CC(=Nc2c(C)n(C)n(-c3ccccc3)c2=O)C=CC1=O | 3 | 69* | x | x | x | x | 8 | x
CN1CCN(Cc2cc(COCc3ccccc3)c3cccnc3c2O)CC1 | 0 | 60* | 9 | x | 41 | 5 | 75* | 30
Cc1ccccc1Cn1c(C)cc(C)c(C#N)c1=O | -1 | 19 | 6 | 2 | 8 | 0 | x | x
COc1ccc(C(=O)Nc2ccc3c(c2)C(=O)c2ccccc2C3=O)cc1OC | 2 | -11 | -4 | -13 | -62 | -2 | x | x
O=C(CN1C(=O)c2ccccc2S1(=O)=O)N1CCc2ccccc2C1 | -3 | 55* | 1 | x | 2 | 1 | 39 | 77*
SMILES | HSP90 inh | Mdm2-MdmX inh | CF NFkB inh | LGR2 antag | Peg3 promoter | KKLEB tox | Mdm2 MdmX conf | Full FLuc ctr
CO[C@@H]1CN(C)C(=O)c2ccc(NC(=O)Nc3c(C)noc3C)cc2OC[C@@H](C)N(CC2CC2)C[C@H]1C | x | x | x | 10 | x | x | x | x
O=C(NCC1CCCO1)c1ccc2c(=O)n(Cc3cccc(Br)c3)c(=S)[nH]c2c1 (stereo not drawn) | -7 | 58* | 30 | 10 | 36 | -29 | 30 | x
Cc1ccc(C(C)C)c(OC/C(O)=C(\C#N)c2nc3ccccc3[nH]2)c1 | 0 | 59* | 22 | 7 | 43 | -15 | 32 | x
C/C(=N\Nc1ccc([N+](=O)[O-])cc1)c1ccc(C#N)cc1 | -1 | -2 | -16 | 17 | 0 | 12 | x | x
COc1cc(-c2c(-c3ccsc3)sc3ccccc23)cc(OC)c1OC | x | 23 | 9 | 6 | 19 | -6 | x | x
O=C(CN1CCOCC1)N[C@H]1CC[C@@H](CCNS(=O)(=O)c2ccccc2F)O[C@@H]1CO | x | x | x | 5 | x | x | x | x
O=[N+]([O-])c1cc(-c2nnc(Nc3ccccc3)c3ccccc23)ccc1N1CCOCC1 | -2 | 40 | 8 | 1 | 41 | 16 | x | x
Cc1ccc(-c2nc3ccccc3[nH]2)cc1NC(=O)c1ccco1 | 3 | 4 | 6 | x | -137 | 4 | x | x
Cc1onc(-c2ccccc2Cl)c1C(=O)Nc1cccc2cccnc12 | -3 | 64* | -37 | 28 | 17 | -3 | 17 | x
CC(=O)c1c(C)[nH]c(C(=O)OCC(=O)c2c(N)n(C)c(=O)n(C)c2=O)c1C | 2 | 56* | x | x | x | x | 2 | x
CC(C)c1cn(CC[C@H]2CC[C@H](NC(=O)Nc3cc(Cl)cc(Cl)c3)[C@@H](CO)O2)nn1 | x | x | x | 16 | x | x | x | x
COc1ccccc1NC(=O)N(C)C[C@@H]1Oc2ncc(C#CC(C)C)cc2C(=O)N([C@H](C)CO)C[C@H]1C | x | x | x | -7 | x | x | x | x
C[C@@H]1CN([C@@H](C)CO)C(=O)c2cc(C3=CCCC3)cnc2O[C@H]1CN(C)C(=O)c1ccncc1 | x | x | x | -2 | x | x | x | x
NC1=NC[C@H](CC2CCCCC2)N1CCc1cc(C(F)(F)F)cc(C(F)(F)F)c1 | x | 100* | 9 | 5 | 101* | -15 | 81* | 59*
Fc1ccccc1-c1nnc2n1N=C(c1ccc(OC(F)F)c(OCC3CC3)c1)CS2 | x | -15 | 27 | -20 | 16 | -18 | x | x
Cc1ccc(S(=O)(=O)N(C)C[C@@H]2Oc3ncc(-c4ccncc4)cc3C(=O)N([C@H](C)CO)C[C@H]2C)cc1 | x | x | x | -17 | x | x | x | x
C[C@@H]1CCCCO[C@H](CN(C)Cc2ccc(C(F)(F)F)cc2)[C@H](C)CN([C@@H](C)CO)C(=O)c2cc(NS(=O)(=O)c3cn(C)cn3)ccc2O1 | x | x | x | -6 | x | x | x | x
